As a reminder, the AC50 is the midpoint of the concentration-response curve, whichever way the signal moves.

The structures appear in SMILES notation. The source made the active and inactive calls. Rule for the calls: active = hit-call score of the fitted dose curve at least 0.9, where 1 is the maximum; inactive = score below 0.9.

This is an account of results in PubChem BioAssay (EPA / NIEHS).

A short description of this experiment: BSK_3C_SRB: Viability Assessment in the BioMAP Diversity Plus: 3C Assay (AID 2283023).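 Note: fitted both ways against DMSO so a hit may be signal rise or drop.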 To be noted: primary human endothelial cells (HUVEC). Here is the method: BSK_3C is a cell-based, multiplexed-readout assay that uses umbilical vein endothelium, a human vascular primary cell, with measurements taken at 24 hours after chemical dosing in a 96-well plate.BSK_3C_SRB is an assay component measured in the BSK_3C assay. It measures 0.1% sulforhodamine related to cell death using Sulforhodamine staining technology.Data from the assay component BSK_3C_SRB was analyzed into 1 assay endpoint. This assay endpoint, BSK_3C_SRB, was analyzed with bidirectional fitting relative to DMSO as the negative control and baseline of activity. Using a type of viability reporter, gain or loss-of-signal activity can be used to understand changes in the signaling. Furthermore, this assay endpoint can be referred to as a primary readout, because this assay has produced multiple assay endpoints where this one serves a signaling function. To generalize the intended target to other relatable targets, this assay endpoint is annotated to the cell morphology intended target family, where the subfamily is cell conformation.
The levels of cell surface (or secreted, indicated by the prefix "s") biomarker endpoints were measured by ELISA. Overt cytotoxicity to cells in confluent adherent cultures (all systems other than the BT system) was assessed by measuring total protein levels using sulforhodamine B (SRB) staining in parallel cultures at the time of biomarker measurements, indicated as SRB endpoints. For proliferation assays for adherent cell types, individual cell types are cultured at sub-confluence and relative cell numbers quantified by SRB staining at time points optimized for each system (48 h: 3C and CASM3C systems; 72 h: BT and HDF3CGF systems; 96 h: SAg system). SRB was performed by staining cells with 0.1% SRB after fixation with 10% TCA and reading wells at 560 nm.Viability and proliferation of PBMC (T cells) was quantified by Alamar Blue reduction for the SAg and BT systems. For PBMC viability (referred to as PBMC Cytotoxicity within the assay endpoint names), cells were plated (75,000/well in a 96-well plate) and then chemical samples added for 1 h before addition of activators, SEB and TSST-1 (20 ng/mL final concentration each). Cells were incubated for 90 h. Then, Alamar Blue (20 uL/well) (Invitrogen, Cat DAL1100) was added for 6 h, and the plates were read with a fluorescence microplate reader at 546/580 nm (excitation/emission). For PBMC proliferation, cells were plated and activated as above but incubated for only 16 h prior to addition of Alamar Blue. Plates were read after 6 h.
In the case of `CC(C)c1cccc(C(C)C)c1`, the outcome was inactive. Same read-out and setting: in the case of `CC(=O)[C@@]1(O)CC[C@H]2[C@@H]3CCC4=CC(=O)CC[C@]4(C)[C@H]3CC[C@@]21C` it was “inactive”; in that of `CC(=O)S[C@H](C(=O)N[C@H]1Cc2ccccc2[C@H]2CCC[C@@H](C(=O)O)N2C1=O)C(C)C`, “inactive”; in that of `Cc1ccc(C(C)(C)C)c(O)c1`, “inactive”. For the compound `CS(=O)(=O)c1ccc([C@@H](C[C@H]2CCC(=O)C2)C(=O)Nc2cnccn2)cc1Cl`, the result was inactive. On to `O=C1c2c(O)cccc2Cc2cccc(O)c21`, for which the AC50 was 20 µM (active). For `Cc1cc(Cc2ccc(N)c(C)c2)ccc1N`, the result was inactive. On the same count and under the same terms, in the case of `CN(C)CCCN(C)CCCN(C)C` it was “inactive”; in that of `CCCCCCCCCC[N+](C)(C)[O-]`, “inactive”. Consider `CCCCOC(=O)CCCCC(=O)OCCCC`, for which the result was inactive. Regarding `CSc1ccc(Oc2ccc(S(N)(=O)=O)cc2CN(C)C)cc1C`, the outcome was inactive. On the same count and under the same terms, in the case of `O=NO` it was “inactive”.

For the compound `NC1CCCCC1`, the result was inactive. Still for that read-out and setting: in the case of `CC(N)=O` it was “inactive”; in that of `O=C1NC(=O)C(c2ccccc2)(c2ccccc2)N1`, “inactive”; in that of `CCCC(=O)O`, “inactive”.

Take `CC(COCC(C)OC(=O)c1ccccc1)OC(=O)c1ccccc1` (stereo not given): the outcome was inactive.

Take `Cc1cc(SC2=C(O)C[C@@](CCc3ccc(N)cc3)(C(C)C)OC2=O)c(C(C)(C)C)cc1CO`: the result was inactive. Turning to `O=C(O)CC(O)(CC(=O)O)C(=O)O`, the outcome was inactive.

For the compound `COC(=O)[C@H]1[C@H]2C[C@@H]3c4[nH]c5cc(OC)ccc5c4CCN3C[C@H]2C[C@@H](OC(=O)c2cc(OC)c(OC)c(OC)c2)[C@@H]1OC`, the AC50 is 24.9 µM (active).

For `C=CCc1ccc(OC)c(OC)c1`, the result was inactive. On the same count and under the same terms, in the case of `CCCCCCCCCCCCCCCCO` it was “inactive”. With `O=C(N[C@@H](c1ccccc1)[C@@H]1CCCCN1)c1cccc(C(F)(F)F)c1Cl`, the AC50 was 20 µM (active). For the compound `CC(C)c1cccc(C(C)C)c1NC(=O)NS(=O)(=O)c1cc(C(C)(C)O)co1`, the result was inactive. As to `CN(C)C(=O)NC1(c2ccccc2)CCN(CCC[C@]2(c3ccc(Cl)c(Cl)c3)CCCN(C(=O)c3ccccc3)C2)CC1`, the AC50 is 6.65 µM (active). `O=C1CCCCC1`: the result was inactive. With `c1ccc2occc2c1`, the outcome was inactive.

`CC(C)(O)c1ccc(CNC(=O)c2cccnc2Oc2ccc(F)cc2)cc1`: the outcome was inactive. Take `NC(=Nc1ccccc1)Nc1ccccc1`: the outcome was inactive. The same measure, in the same setting: in the case of `O=C(O)c1[nH]n(-c2ccc(S(=O)(=O)O)cc2)c(=O)c1N=Nc1ccc(S(=O)(=O)O)cc1` it was “inactive”.

Take `CCCCCCC(C=O)=Cc1ccccc1`: the AC50 was 31 µM (active). On to `CCCCC(CC)CO` (stereo not given), for which the outcome was inactive.

In the case of `Nc1nc(=S)c2[nH]cnc2[nH]1`, the outcome was inactive. On the same count and under the same terms, in the case of `OCC(CO)n1cnc(-c2ccc(F)cc2)c1-c1ccnc(Oc2ccccc2)n1` it was “inactive”. In the case of `CCN(CC)CCOc1ccc(C(=C(Cl)c2ccccc2)c2ccccc2)cc1`, the concentration at half-maximal activity (AC50) is 11.7 µM (active). The same measure, in the same setting: in the case of `Cc1c(C)c2c(c(C)c1O)CCC(C)(COc1ccc(CC3SC(=O)NC3=O)cc1)O2` (stereo not given) it was 17.3 µM (active).

Consider `CC1=C(C)S(=O)(=O)CCS1(=O)=O`, for which the result was inactive. Still for that read-out and setting: in the case of `NC=O` it was “inactive”; in that of `O=C(O)CN(CC(=O)O)CC(=O)O`, “inactive”; in that of `O=C(O)c1cccnc1`, “inactive”.
